The source of these data is PubChem BioAssay AID1159506 (National Center for Advancing Translational Sciences (NCATS), 2015).

In all, about 59,000 sequences were measured (the read-out: median about -0.00055, lowest 2% from about -2 on). The full list was thinned out, with the lowest values kept by preference.

This assay in a line: Identification of proteins required for the processing of the EWS-FLI1 nascent transcript.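 Further: robust z of luciferase light less the median z of siRNAs with the same seed.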 Conditions: TC32 Ewing sarcoma NR0B1-luc vs CMV-luc (EWS-FLI1 target promoter against control promoter), 48 h; screened at 20 nM (by protocol). In short, it runs like this: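 Readout: OneGlo luminescence, 48 h post-transfection, TC32-NR0B1-luc vs TC32-CMV-luc in parallel. siRNA 20 nM final, RNAiMax lipid, 600 cells/well; z-score-MAD transformed, then seed-adjusted.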
UACCUCUUAAUAAGAUCUG against ATP8A2 returned a seed-corrected z-score of 0.0625.

The sequence AAAGAGGUGAUAGAGCACG against PAQR4 had a seed-corrected z-score of -1.03.

Consider UAUUUUGCAAUAUCUUCUC against SLU7, for which the seed-corrected z-score came out at -0.229.

UCCCUUUUAAGCAACCUAC against APOC3 registered a seed-corrected z-score of -0.83.

UGUUGAGUAGGUCCGUUCC against EPHA7: the seed-corrected z-score was 0.58.

UUUGUAGCAAGGAAUACAG against OR7A5 had a seed-corrected z-score of -3.5.

For the sequence AAAUCGUUAGUUGAGGAGC against USP53, the seed-corrected z-score is 0.292.

For the sequence UUUCAGCUAAUGCAUUUUG against VIP, the seed-corrected z-score is -3.11.

As to UGAUUUUCUGCACAAGUCC against NELL2, the seed-corrected z-score was 0.658.

Sequence UUCUUGAAAUCCAACCACC against ACSM6 had a seed-corrected z-score of 0.592.

Take UUUCUAGCUAAGGUCAAAC against SHOC2: the seed-corrected z-score was -0.857.

For UUAUUUCUCAGCUCGUUGG against STX6, the seed-corrected z-score is -2.43.

As for AUAGAGCUUAUAGAAGCGG against USP11, the seed-corrected z-score was found to be 0.792.

The sequence UCUAAUUCCAUACUGAUUC against PRKCQ-AS1 registered a seed-corrected z-score of -0.219.

The sequence UGCGCUUACGCUUCUUACC against HIST1H2BB yielded a seed-corrected z-score of -0.822.

AUGUGGAUCAGAAGUAUCA against OR2T10: the seed-corrected z-score was 0.476.

In turn, UAGCCUAGGAGAUACAUCG against COPB2 returned a seed-corrected z-score of -3.63.

Sequence UUCAUUGCGAUUAGCCUGC against ANXA13 displayed a seed-corrected z-score of -0.522.

Consider AACCGUUCAUCCUUCGUGC against KLHL6, for which the seed-corrected z-score is -0.163.

As for AUCUUUACAAAUACCCUGC against BCL11A, the seed-corrected z-score was determined as -0.136.

Regarding UACUUUGUUAUAGGAUCUC against CWC22, the seed-corrected z-score is -0.653.

Turning to AUUUAUUCCGGACACGUGG against GLI4, the seed-corrected z-score is -2.01.

As for UCAGGUAGAACACUUUGCU against YWHAG, the seed-corrected z-score was found to be 0.113.

For the sequence UUACGGACAUCCGAUCUUC against DPYS, the seed-corrected z-score is -0.0377.

For the sequence UUCUCGAUGCGGUCCAUCC against RILPL1, the seed-corrected z-score was determined as 1.36.

In the case of UUAAUCACCUUGUCGUUGC against ALDH3A1, the seed-corrected z-score was -0.669.

UAAGUACUCUCAACACUGC against PIN4P1 came in with a seed-corrected z-score of 0.00579.

Sequence UUCCGUGUGAAACAGAUGG against ARMC4 came in with a seed-corrected z-score of 0.434.

As to UCUGCUUUGCAAAUAGCCG against SRD5A1, the seed-corrected z-score was -3.07.

Regarding UAUGUUAUCAGUCCAUCUG against MND1, the seed-corrected z-score is 0.573.

In turn, UCAGGAUAUAGUUUAGGAC against TMEM144 had a seed-corrected z-score of 0.846.

UCCGAGUCAAUACUGUAUC against UIMC1 registered a seed-corrected z-score of 0.162.

In turn, UAACUUAGAAUUCCAUUUU against DMRTA2 displayed a seed-corrected z-score of 0.067.

Consider UCUUUAUCAAGUUUACAGG against LANCL3, for which the seed-corrected z-score was -0.0126.

In turn, UGCGAUUGAAUAUUCUACG against CSRNP3 registered a seed-corrected z-score of -2.35.

For the sequence AUAUCUAUAAUACCCUCCG against APIP, the seed-corrected z-score was 0.416.

The sequence UGUUCUAUUUCACUUACUC against ZBTB26 had a seed-corrected z-score of -0.568.

For the sequence UGUGGUCAAAGAGGAGAUG against SH3TC2, the seed-corrected z-score was -2.8.

UACAGAUCCGCGAUGUACU against RCN3: the seed-corrected z-score is 0.823.

UUAGAGUUUGCGAAGCAGG against PSG11 yielded a seed-corrected z-score of 0.96.

UGAACUUGCACACUUGAGU against KLK7 yielded a seed-corrected z-score of 0.253.

The sequence AUCUUUAACCCGAAAGGUC against STRC gave a seed-corrected z-score of -3.57.

UGCAUGCUCAUUAAGUUCC against TUBE1 yielded a seed-corrected z-score of -0.26.

In turn, UAAGUUGUGAUGAUAGGUU against ZNF98 gave a seed-corrected z-score of -0.0973.

On to UUCUUUUGUCCAUACAAUC against TAS2R45, for which the seed-corrected z-score is -2.34.

Sequence UUCAGCAUUUGAUUCAAUC against HTRA4 displayed a seed-corrected z-score of -0.127.

UAACAUCUUCGAACUGCGG against MAU2 displayed a seed-corrected z-score of -1.35.

Sequence UUCGCCUCUUGUGCUAUCG against CFAP221 returned a seed-corrected z-score of 0.264.

As to UCAUGGGUCACGUCAGCUG against SLC2A1, the seed-corrected z-score was -0.895.

In turn, UCGGAUUGAUCUGUUAUGG against CFAP54 yielded a seed-corrected z-score of -1.05.

AUUCUUAAUCUUUACAUCC against BRDTP1 showed a seed-corrected z-score of 0.809.

On to UUAGCUGCUGGGAACACUG against IL18BP, for which the seed-corrected z-score was -2.28.

For AACCGUUUCAUAAACUCCC against MCMBP, the seed-corrected z-score was 0.188.

Consider UGAUCUACUAUGGUCCCUC against CPSF6, for which the seed-corrected z-score was 0.287.

As to UUUCGAGAAAUAAUACACC against RPA1, the seed-corrected z-score was -0.401.

UAUAGAUCAACAAAAAUAC against TRMT112 returned a seed-corrected z-score of 0.21.

The sequence UUUCUGGUAAAACUCCUCA against HS1BP3 came in with a seed-corrected z-score of 0.892.

AAAGUGACUAUUGUCAGGU against OR5M10 showed a seed-corrected z-score of -0.162.

UAUUGAAGGACUCCUGAUC against RAB1A came in with a seed-corrected z-score of 0.0899.

In turn, UUUAGGUACAGAAUCCCUG against HDHD3 had a seed-corrected z-score of 0.511.

For UACUGAGUAGUAGUUGGGC against DISP3, the seed-corrected z-score is -2.25.

Take UACUUUUGAUGCACUAGUC against ETAA1: the seed-corrected z-score is -1.14.

Consider UGUCUUCGCACUCUUAUCC against IFRD1, for which the seed-corrected z-score was -2.25.

For the sequence UAAGGAAGUAGUCUCGUUU against TUBGCP6, the seed-corrected z-score is 0.26.

UAUAUCACCAUAUAAUCAC against ADRA2B displayed a seed-corrected z-score of -0.259.

Turning to AUUCUUAAACGUGAUUUCC against NICN1, the seed-corrected z-score was 0.117.

The sequence UAGGUGACGAUCUCCAUCA against HCK yielded a seed-corrected z-score of -1.81.

UCCAAGGUCAGUGUGAUCC against ZDHHC23 gave a seed-corrected z-score of 0.574.

The sequence UCGCUAUCCAUAUCAGAGG against GOLGA4 gave a seed-corrected z-score of 1.24.

UCGCUGUCGAGCAGUAAGC against INO80B: the seed-corrected z-score was -2.1.

Turning to AAACCUAUUAGUGAGAACA against TRIML1, the seed-corrected z-score was -0.116.

UUUUGAGCCUCAGCACUCC against RGL3: the seed-corrected z-score is -0.0402.

As to UUAGUUGCACCCAAAUCCA against CCDC17, the seed-corrected z-score is -2.22.

UGUAUUAUGACCUUCGCUC against MORC4 showed a seed-corrected z-score of -0.441.

Take AAUGAAUCAAAUGUAACGG against PNPT1: the seed-corrected z-score came to -0.376.

As for UUCUGGUAUACGUGUUUCG against TNFSF8, the seed-corrected z-score is 0.471.

In turn, AUGUGGACAGCGUAGCUCC against FUT4 came in with a seed-corrected z-score of -0.421.

Take UCGGUAUUCAAACCCUUCG against HIRA: the seed-corrected z-score came to 0.423.

The sequence UCAGGAUAAAGAUUGUCGC against KDM4A gave a seed-corrected z-score of 1.62.

For AUAGUAAGCAGCCUUCUGC against HOXD3, the seed-corrected z-score was -3.99.

For the sequence UCAGGAACACCGAGUACUC against S100A5, the seed-corrected z-score was -0.776.

As to UAGUUGGUUAAAUUGGACC against TEKT3, the seed-corrected z-score amounted to -0.0576.

UCAAGGACCAGGCCGUUUU against ALG1L3P: the seed-corrected z-score was 1.09.

Take AAAGCUAUUAUCAUGUAGG against SLC35B3: the seed-corrected z-score worked out at 0.789.

Turning to UCACUGUCAAACUCGUGCC against ARHGAP33, the seed-corrected z-score was -2.08.
